Screening results: PubChem, National Center for Advancing Translational Sciences (NCATS)
Rows were chosen to be rich in hits. Some 9.4% of all compounds tested hit in one or more screens of this group.
SARS PLpro yeast: blocks SARS-CoV papain-like protease in a yeast assay; S. cerevisiae expressing SARS-CoV PLpro, growth rescue; Potency, µM (highest dose often 32.9 µM), usual class: activators; 330,000 compounds, 0.19% hits; calls by dose curve; also: nearly all actives have a fitted effect of over 55% in size
Pf growth 96h: P. falciparum growth inhibition at 96 hours | P. falciparum luciferase reporter growth, 96 h | Potency, µM (highest dose often 28.7 µM), usual class: inhibitors | 320,000 compounds, 6.9% hits
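Readout is luminescence from an integrated firefly luciferase in P. falciparum. Red cells, 2% hematocrit and 0.05% parasitemia final, were cultured with compound through two parasite generations (96 hours) at 37 C, 5% CO2.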
Pf growth 48h: P. falciparum growth inhibition at 48 hours (one generation); P. falciparum luciferase growth in erythrocytes, 48 h; Potency, µM (series often up to 28.7 µM), hits mostly inhibitors; 310,000 compounds, 5.9% hits; AID 504832
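Cell-based growth assay: transgenic P. falciparum expressing firefly luciferase, cultured in red cells within RPMI 1640 containing 0.5% w/v Albumax, 24 mM bicarbonate and gentamycin. A drop in luciferase activity indicates inhibition.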
AMA1-RON2 inh: inhibitors of Plasmodium falciparum AMA1-RON2 interaction; AlphaScreen AMA1-biotinylated RON2 peptide binding; 360,000 compounds, 0.2% hits; Potency, µM (titrated, usually from 58.2 µM), hits mostly inhibitors; AID 720542; also: nearly all actives have a fitted effect of over 45% in size
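AMA1 (3D7) with his tag at 25 nM final met compounds first, then biotinylated RON2 peptide at 25 nM; detection used donor plus acceptor beads, 10 µg/mL apiece, read by AlphaScreen after 30 min at room temperature.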
A number is an active result; – = inactive; ? = inconclusive; · = no result given; [ ] = dose if it differs, or a comment. Unless noted, calls follow the shape of the dose curve; as a rule, active = well fitted curve in the direction sought with a large enough effect; inconclusive = small, poorly fitted or top-dose-only effect, or another doubt; inactive = no such curve, though single readings can be large; an effect the other way counts as inactive or inconclusive.

SMILES	SARS PLpro yeast	Pf growth 96h	Pf growth 48h	AMA1-RON2 inh
COC(=O)CNC(c1ccccc1)c1cc(Cl)ccc1NC(=O)c1cccc(Cl)c1 (stereo not drawn)	–	?	?	–
CC(=O)Nc1ccc(C(=O)N/N=C/c2cc(Br)cc(Br)c2O)cc1	–	2.94µM	–[5.75 µM]	–
CCCCC/C=N/NC(=O)c1[nH]c2ccc([N+](=O)[O-])cc2c1C	–	10.4µM	?	–
CCOC(=O)C1=C(CN2CCN(C(=O)c3ccco3)CC2)NC(=O)NC1c1ccc(OC(C)C)cc1 (stereo not drawn)	–	?	12µM	–
Clc1ccc(CC[C@H](Cn2ccnc2)Sc2c(Cl)cccc2Cl)cc1	·	2.03µM	5.73µM	·
Cc1cc(C)n(-c2nc3ccccc3s2)n1	–	–	–	–
Cc1noc(NS(=O)(=O)c2ccc(NC(=O)/C=C/c3ccc(Cl)cc3Cl)cc2)c1C	·	·	·	–
C[C@H](N)C(=O)N[C@@H](C)P(=O)(O)O	·	–	–	·
Cc1cc(C)cc(N(CCC#N)C(=O)CSC2=Nc3ccccc3C3CC=NN23)c1 (stereo not drawn)	–	11.7µM	13.1µM	–
CCn1c(=O)c(C(=O)NCCCO)c(O)c2ccccc21	–	–	–	–
O=C(CCC1CCCC1)Nc1cc(C(F)(F)F)ccc1N1CCOCC1	–	13.1µM	11.7µM	–
CC1CN(C)C(C)C/C1=N/Oc1ccccc1[N+](=O)[O-] (stereo not drawn)	–	–	–	–
Cc1cc(=O)[nH]c(N/N=C/c2cn(CCC#N)nc2-c2ccccc2)n1	–	–	–	–
Clc1ccc(OCCn2ccnc2)c2ccccc12	·	·	?	–
CCc1ccc(NC(=O)c2cccc(NC3=NC4CS(=O)(=O)CC4S3)c2)cc1 (stereo not drawn)	–	–	–	–
COc1ccc(NCc2cc(=O)[nH]c3ccccc23)cc1	–	–	–	–
CN(C(=O)C1CCOC1)c1nnc(-c2ccncc2)s1 (stereo not drawn)	–	?	–	–
Cc1noc(C)c1S(=O)(=O)N1CCC(C(=O)N2CCN(C3CCCC3)CC2)CC1	–	–	–	·
CC(C)Oc1ccc(C(=O)N2CCN(C(=O)c3ccco3)CC2)cc1	–	10µM	–	–
CCN(CC)CCCNC(=O)c1sc2nc(-c3ccc(F)cc3)cn2c1C	–	13.1µM	·	–
COc1ccc(-c2nnn(CC(=O)N(CC(=O)NCCC(C)C)Cc3cccs3)n2)cc1OC	–	–	?	–
CC(=O)Nc1ccccc1C(=O)C(=O)Nc1cccc(C(=O)N2CC(C)CC(C)C2)c1 (stereo not drawn)	–	?	–	–
COc1ccc(Br)cc1/C=N/NC(=O)c1cc(OC)c(OC)c(OC)c1	–	–	–	–
CCCCc1cc(=O)oc2c3c(cc(OCC(=O)NCCCO)c12)OC(C)(C)CC3	–	?	?	–
Cc1cc(C(=O)N2CCc3c([nH]c4ccccc34)C2c2cccc(Cl)c2)nn1C (stereo not drawn)	–	11.7µM	?	–
SMILES	SARS PLpro yeast	Pf growth 96h	Pf growth 48h	AMA1-RON2 inh
O=C1Nc2ccc(Br)cc2C1(O)c1ccccc1 (stereo not drawn)	–	?	6.57µM	–
CC(C)Cn1c(CNC(=O)c2ccccc2)nc2ccccc21	–	–	–	–
Cc1sc(-n2c(C)ccc2C)c(C#N)c1C	–	10.4µM	–	–
Cc1cc(NC(=O)C(C)Oc2ccc(Cl)cc2Cl)no1 (stereo not drawn)	–	1.7µM	–	–
COc1ccccc1NC(=O)N(Cc1ccc2c(c1)OCO2)Cc1nc2ccccc2c(=O)[nH]1	–	?	?	–
COc1ccc2c(c1)c(CC(=O)Nc1cc(C)ccc1C)c(C)n2C(=O)c1ccc(Cl)cc1	–	11.7µM	?	–
Cc1ccc(S(=O)(=O)/N=C(/Nc2c(C)n(C)n(-c3ccccc3)c2=O)c2ccccc2)cc1	–	–	–	–
C=CCNC(=O)c1ccc(CN(c2ccc(OCC)cc2)S(=O)(=O)c2ccc(C)cc2)cc1	–	–	7.38µM	–
Cc1ccccc1N(Cc1cc(=O)[nH]c2ccccc12)C(=O)CCl	–	1.9µM	4.7µM	·
CCOC(=O)C1(Cc2cccc(OC)c2)CCN(Cc2cccc3cnccc23)CC1	–	?	3.7µM	–
COc1ccccc1-c1cc(C(=O)N2CCN(c3ccc(F)cc3)CC2)no1	–	8.3µM	–	–
Cc1cc(C)c2nc(/N=C(\N)NC(=O)c3ccccc3)nc(C)c2c1	–	?	?	–
Cc1cc(C)n2nnnc2c1C#N	–	13.1µM	–	–
O=C(C1=C[C@@H](c2ccc(C(F)(F)F)cc2)C[C@@H](OCc2ccc(CO)cc2)O1)N1CCN(Cc2ccc3c(c2)OCO3)CC1	–	2.33µM	?	–
COc1ccc2c(Cl)cc(NC(=O)Nc3c(C)cccc3C)nc2c1	·	·	·	–
Cc1ccc(S(=O)(=O)N(Cc2ccc(Cl)cc2)c2ccccc2C(=O)NCc2ccco2)cc1	–	–	6.57µM	–
N#CCc1ccc(NC(=O)c2ccc(CN3CCc4ccccc4C3)cc2)cc1	–	8.3µM	?	–
Cc1cc(C)cc(NC(=S)N=Nc2c(O)n(C)c3ccc(S(=O)(=O)N4CCOCC4)cc23)c1	–	?	2.08µM	–
O=C(N/N=C/c1cccc([N+](=O)[O-])c1)c1cccc2cc[nH]c12	–	–	–	–
COc1ccc(C(CNC(=O)c2cccc(S(=O)(=O)Nc3ccc(C)cc3)c2)N2CCCCC2)cc1 (stereo not drawn)	·	9.3µM	8.3µM	–
CCOC(=O)CN1C(=O)S/C(=C/c2ccc(OCc3ccc(C(=O)O)cc3)cc2)C1=O	–	?	–	–
Cc1ccc2ccc(C(Nc3ccccn3)c3ccccc3)c(O)c2n1 (stereo not drawn)	11µM	–	·	–
O=C(O)CCn1c(C2CCCCC2)nc2ccccc21	–	·	–	–
CC(=O)NC(c1cc(F)c2cccnc2c1O)C1CC1 (stereo not drawn)	–	?	?	·
COc1ccc(C(=O)N/N=C(\Cc2ncc[nH]2)c2ccccc2)cc1	–	?	3.3µM	–
SMILES	SARS PLpro yeast	Pf growth 96h	Pf growth 48h	AMA1-RON2 inh
COC(=O)c1c(C(=O)c2ccc(Br)cc2)n(C)c2ccccc12	–	?	13.1µM	–[11.6 µM]
O=C(CNC(=O)OCc1ccccc1)NC1CCCCCCC1	–	–	–	–
O=C(NCc1ccccc1Cl)C1CCN(S(=O)(=O)N2CCCCCC2)CC1	–	?	–	–
Cc1ccc(NC(=S)N=Nc2c(O)n(C)c3ccc(S(=O)(=O)N4CCOCC4)cc23)cc1	–	?	2.62µM	–
CCCN(CC(=O)Nc1cccc(S(N)(=O)=O)c1)CC(=O)Nc1ccc(F)c(F)c1F	–	–	–	–
CCCOc1ccc(-c2nc(N3CCN(CC)CC3)c3ccccc3n2)cc1	–	11.7µM	10.4µM	–
CCCCCn1c(N)c(C#N)c2nc3ccccc3nc21	–	?	?	–
